Assay outcomes: PubChem BioAssay, National Center for Advancing Translational Sciences (NCATS)
Pf growth 48h: P. falciparum growth inhibition at 48 hours (one generation); 5.9% of 310,000 active; Potency, µM (series often up to 28.7 µM), for the others: at the highest dose activity change, negative = inhibition, actives largely listed as inhibitors; AID 504832; P. falciparum luciferase growth in erythrocytes, 48 h; note: potency is the fitted concentration of half-maximal effect; % is set by controls: 0 for no effect and ±100 for the full control effect
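Luminescence readout; reporter = integrated firefly luciferase in P. falciparum. RBC culture at 2% hematocrit, 0.1% parasitemia final, 37 C/5% CO2; decreased signal taken as growth inhibition.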
Shiga inhibitor: Shiga toxin inhibition. Vero cells, Shiga toxin protein synthesis inhibition reporter. inhibition, % at 38.7 µM. 9.2% of 290,000 active; in the data active = inhibition mostly above about 28%, no sharp cut-off; inactive = mostly below about 43%; note: 0% is about no effect
Cycloheximide cs: affects cycloheximide protein synthesis inhibition readout, counter-screen; max response, %; 12% of 300,000 active; cell reporter, cycloheximide protein synthesis inhibition counterscreen; in the data active = max response mostly above about 13%, no sharp cut-off; inactive = mostly below about 14%; note: read at 38.3 µM for the half of the compounds with a filed dose; 0% is about no effect
Pf growth 96h: P. falciparum growth inhibition at 96 hour, primary screen for plastid delayed-death inhibitors; AID 504834; P. falciparum luciferase reporter growth, 96 h; 6.9% of 320,000 active; Potency, µM (series often up to 28.7 µM), for inactives: top-dose activity change, negative = inhibition, hits mostly inhibitors; note: potency is the fitted concentration of half-maximal effect; % is set by controls: 0 for no effect and ±100 for the full control effect
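Two parasite generations (96 h, 37 C, 5% CO2) of compound exposure in infected erythrocytes (0.05% parasitemia, 2% hematocrit). Luciferase-reporter P. falciparum; decreased luminescence indicates inhibited growth, aimed at apicoplast-acting delayed death.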
LmPK inh: blocks Leishmania mexicana pyruvate kinase activity; AID 1721; Q27686; 0.37% of 290,000 active; Potency, µM (top dose mostly 57.5 µM), without a hit: at the top dose activity change, negative = inhibition, usual class: inhibitors; purified LmPK, Kinase-Glo ATP luminescence, 1 h; note: potency is the fitted concentration of half-maximal effect; % is set by controls: 0 for no effect and ±100 for the full control effect
Target sequence (Q27686 whole entry, looked up): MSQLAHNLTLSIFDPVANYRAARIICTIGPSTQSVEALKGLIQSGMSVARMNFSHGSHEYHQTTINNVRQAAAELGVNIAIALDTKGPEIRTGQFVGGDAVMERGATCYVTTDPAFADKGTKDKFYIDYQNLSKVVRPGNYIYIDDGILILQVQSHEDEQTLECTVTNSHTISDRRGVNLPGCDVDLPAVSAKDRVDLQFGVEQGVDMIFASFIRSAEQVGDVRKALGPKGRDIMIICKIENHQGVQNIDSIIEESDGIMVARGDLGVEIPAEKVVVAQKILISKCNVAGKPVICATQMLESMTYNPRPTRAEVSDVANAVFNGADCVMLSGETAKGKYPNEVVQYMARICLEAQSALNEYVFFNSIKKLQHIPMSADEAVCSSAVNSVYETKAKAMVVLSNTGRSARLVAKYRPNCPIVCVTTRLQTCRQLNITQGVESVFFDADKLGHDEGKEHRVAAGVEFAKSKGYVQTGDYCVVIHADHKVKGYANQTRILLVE
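Purified LmPK (0.1 nM) converted ADP (0.1 mM) to ATP with PEP (0.5 mM) in imidazole buffer pH 7.2 with KCl and MgCl2, 1 h at room temperature. ATP was read by Kinase-Glo luminescence; data normalized to uninhibited and no-enzyme controls.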
Numbers without * were called inactive; ? = inconclusive; . = no result given; [ ] = remark or other dose. In the library only some 22% were active in any assay of this set; here they are far more common. Unless noted, calls come from the whole dose curve; as a rule, active = well fitted inhibition curve with a large enough effect; inconclusive = small, poorly fitted or top-dose-only effect, or another doubt; inactive = no such curve, though single readings can be large or run the other way.

SMILES	Pf growth 48h	Shiga inhibitor	Cycloheximide cs	Pf growth 96h	LmPK inh
O=S(=O)(c1ccc(Br)c2nsnc12)N1CCOCC1	-17%	-18	-5	9.3µM*	1%
CC(C)C(NS(=O)(=O)c1cccs1)C(=O)N1CCC(C(N)=O)CC1 (stereo not given)	2%	.	.	20%	.
C[C@@]12C(=O)OC(=O)[C@]1(C)C1CCC2O1	2.9µM*	.	.	1.9µM*	.
N=C1/C(=C\c2ccc(OC(=O)c3ccc(F)cc3)cc2)C(=O)N=C2SC(N3CCCC3)=NN12	-1%	11	15	?	-2%
O=C(O)Cn1nc(-c2ccc(Cl)cc2)ccc1=O	3%[0.00184 µM]	-4	-1	13µM*	4%
Cc1cc(C)c(S(=O)(=O)c2cccc(Cl)c2)c(=O)[nH]1	.	23	-2	-11%	1%
O=C(Nc1sc2c(c1C(=O)O)CCCCC2)c1ccccc1F	88%	109*	41*	-1%	-10%
CCc1ccc(/C(C)=N/Nc2cc(Cl)nc(C)n2)cc1	2%	13	-1	15%	0%
Cc1ccccc1N=C1NN=C(c2ccccc2F)CS1	?	37*	49*	1%	-8%
Cc1ccc(C(=O)N2CCN(S(=O)(=O)c3ccc(C)c([N+](=O)[O-])c3)C2)cc1	-43%[1.15 µM]	12	-7	41%	0%
O=C(Nc1cccc(-c2nc3ccccc3s2)c1)C1=COCCO1	84%	50*	44*	168%	0%
Cc1onc(-c2ccccc2)c1C(=O)OCC(=O)NC(C)c1ccc(Cl)cc1 (stereo not given)	15µM*	.	.	?	.
Nc1c(C(=O)N2CCCC2)sc2nc(-c3ccccc3)ccc12	135%	75*	39*	100%	1%
CCC(C)n1c(S(=O)(=O)O)nc2ccccc21 (stereo not given)	.	-6	1	-10%	-4%
CC12CCCC[C@@H]1CCC1C2CCC2(C)C1CC[C@@]2(O)CNCCO (stereo not given in full)	17%	-2	-5	33%	0%
COc1cc(Cl)ccc1OCc1cc(C(=O)N(C)Cc2nnc(C)o2)no1	22%	17	35*	-25%	-1%
COC(=O)c1ccc(COC(=O)c2ccc(SC)cc2OC)cc1	49%	45*	21*	?	1%
COCCNc1oc(/C=C/c2ccc(F)cc2)nc1S(=O)(=O)c1ccccc1	?	8	16	?	0%
CNS(=O)(=O)c1ccc(NCC2COc3ccccc3O2)c([N+](=O)[O-])c1 (stereo not given)	13%	-5	16*	-12%	0%
O=C(Nc1ccc(F)cc1F)c1ccc2c(c1)OCCO2	135%	83*	29*	-18%	?
C=CCN(CC=C)S(=O)(=O)c1ccc(NC(=S)NC(=O)C2CC2)cc1	?	-4	-1	?	0%
CCCC(=O)Nc1ccc(Oc2ccc(NC(=O)CCC)cc2)cc1	15%	-2	9	2%	-1%
c1ccc(Cn2nnnc2C(c2ccccc2)N2CCN(c3nc4ccccc4s3)CC2)cc1 (stereo not given)	7%	10	-2	-2%	2%
Cn1ncc([N+](=O)[O-])c1C(=O)Nc1cccc2ccccc12	16%	-25	-4	2.3µM*	1%
O=C(c1ccco1)N1CCN(c2nc(-c3ccc(F)cc3)cs2)CC1	-6%	40	12	?	4%
SMILES	Pf growth 48h	Shiga inhibitor	Cycloheximide cs	Pf growth 96h	LmPK inh
Cc1ccc(S(=O)(=O)N2CCOC2C(Cl)(Cl)Cl)cc1 (stereo not given)	8.3µM*	-9	-3	14%	-4%
CCCOc1ccc(C(=O)Nc2ccc(CN3CCOCC3)cc2)cc1	-45%	13	6	?	-8%
COc1ccccc1NC1=CC(=O)CC(c2ccccc2)C1 (stereo not given)	?	-2	-3	?	-1%
CC1=CC(=C(C#N)C#N)C=C(C)N1Cc1ccc(Cl)cc1	2.1µM*	-6	8	-89%	3%
COc1ccc(C(=O)O/N=C(\C)c2ccccc2)cc1	205%	21	16	20%[5.75 µM]	6.3µM*
COc1ccc(CCN=c2c([N+](=O)[O-])nn(-c3cccc(C)c3)n2O)cc1OC	0%	9	2	0%	10%
C=CCn1c(-c2ccccc2)nc(=S)c2c1CCCC2	-4%	16	-2	-5%	-1%
CCN(CC)C(=N)/C(C#N)=N/Nc1ccc(C)cc1	195%	87*	44*	77%	-3%
CN(C)c1ccc(N=Nc2ccccc2C(=O)OCC(=O)NCC2CCCCC2)cc1	?	72*	69*	0%	-1%
O=C1c2ccccc2NC(c2ccc(O)c(O)c2)N1c1ccccc1Cl (stereo not given)	7%	41*	27*	-9%	?
CCCCc1cc2c(cn1)=C(OC(=O)c1ccco1)C(C)(OC(=O)CC)C(=O)C=2 (stereo not given)	.	.	.	.	1%[11.5 µM]
O=C(Nc1ccc(F)c(F)c1)NC1CCCCC1	64%	50*	30*	0%	-3%
NS(=O)(=O)c1ccc2nc(NC(=O)Nc3ccc(F)cc3)sc2c1	38%	54*	46*	94%	-4%
CCC1(c2ccccc2)NC(=O)N(CC(=O)NCc2ccccc2OC)C1=O (stereo not given)	-4%	-7	0	42%	3%
CCOc1ccc(S(=O)(=O)NCc2ccc(F)cc2)c2cccnc12	0%	5	11	6.6µM*	-1%
CCCC(C(=O)Nc1ccc2c(C)cc(=O)oc2c1)c1ccccc1 (stereo not given)	0%	-22	-1	?	-14%
CC1CCN(C(=O)CN(Cc2ccc(Cl)cc2)S(C)(=O)=O)CC1	-5%	11	-3	6%	3%
O=c1cnnc(SCc2ccc([N+](=O)[O-])cc2)[nH]1	4%	-9	-1	19%	1%[11.5 µM]
CCCC(C)c1nnc(NC(=O)C2CCCO2)s1 (stereo not given)	64%	35*	40*	35%	0%
C#CCOCCOCCOCCNc1nc(N2CCOCC2)nc(N2CCN(C(=O)CCCCCCCCCCNC(=O)Cn3cc(CCCCCN)nn3)CC2)n1	3.7µM*	.	.	?	.
Cc1cccc(NC(=O)CSc2nncn2-c2ccccn2)c1	22%	17	14	102%	-9%
CCc1c(C(C)=O)oc2ccc3c(C)cc(=O)oc3c12	?	-4	-3	?	6%
COc1ccc(NC(=O)N2CCCC(c3ccccc3)C2)cc1 (stereo not given)	-29%	47	17*	2.1µM*	3%
Cc1ccccc1OCCCC(=O)NCc1ccco1	-12%	-3	3	0%	4%
CC(C)n1ncc2c(C(=O)N3CCN(Cc4ccc(Br)s4)CC3)cc(C3CC3)nc21	4.1µM*	.	.	12µM*	.
Cc1cccc(/C=N/n2c(C)cc(C)c(C#N)c2=O)c1	5.2µM*	4	-3	?	4%
